Results: PubChem BioAssay (Tox21)
Inconclusive results are not listed. Active and inactive are the calls of the source. Unless noted, the call rests on the fitted dose curve.

What was measured:
[1] = Nuclear factor erythroid 2-related factor 2/antioxidant responsive element (Nrf2/ARE) small molecule agonists: luciferase reporter gene qHTS assay in human keratinocytes (AID 1919969); further: nearly all actives have a fitted effect of over 35% in size; further: potency means the concentration at half of the fitted maximal effect
[2] = target: Gonadotropin-releasing hormone receptor (Homo sapiens) (UniProt P30968); experiment: Human gonadotropin-releasing hormone receptor (GnRHR) small molecule agonists, calcium flux assay in GnRHR-HEK293 cells (AID 1920063); further: nearly all actives have a fitted effect of over 35% in size
Sequence of Gonadotropin-releasing hormone receptor (Homo sapiens) (P30968 whole entry, looked up): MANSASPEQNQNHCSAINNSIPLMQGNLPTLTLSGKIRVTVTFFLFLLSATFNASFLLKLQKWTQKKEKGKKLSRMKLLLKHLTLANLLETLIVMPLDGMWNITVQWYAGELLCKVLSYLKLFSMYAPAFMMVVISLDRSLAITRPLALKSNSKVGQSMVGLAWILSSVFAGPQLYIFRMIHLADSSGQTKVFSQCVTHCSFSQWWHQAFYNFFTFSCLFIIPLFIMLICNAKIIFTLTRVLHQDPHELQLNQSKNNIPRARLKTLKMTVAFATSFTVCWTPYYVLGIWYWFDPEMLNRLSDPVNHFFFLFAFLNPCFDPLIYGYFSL
Method in brief: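 Fluorescence kinetics (480 nm excitation, 540 nm emission; 3 min, 1 s steps) report calcium mobilisation in human GnRHR-HEK293 cells in agonist mode. Dye incubation: 1 h, 37 C.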

[3] = target: KiSS-1 receptor (Homo sapiens) (UniProt Q969F8); experiment: Human kisspeptin (KISS1R) small molecule agonists, calcium flux assay in KISS1R-HEK293 cells (AID 1920064; active means well fitted activation curve with a large enough effect in the repeat runs)
Sequence of KiSS-1 receptor (Homo sapiens) (Q969F8 whole entry, looked up): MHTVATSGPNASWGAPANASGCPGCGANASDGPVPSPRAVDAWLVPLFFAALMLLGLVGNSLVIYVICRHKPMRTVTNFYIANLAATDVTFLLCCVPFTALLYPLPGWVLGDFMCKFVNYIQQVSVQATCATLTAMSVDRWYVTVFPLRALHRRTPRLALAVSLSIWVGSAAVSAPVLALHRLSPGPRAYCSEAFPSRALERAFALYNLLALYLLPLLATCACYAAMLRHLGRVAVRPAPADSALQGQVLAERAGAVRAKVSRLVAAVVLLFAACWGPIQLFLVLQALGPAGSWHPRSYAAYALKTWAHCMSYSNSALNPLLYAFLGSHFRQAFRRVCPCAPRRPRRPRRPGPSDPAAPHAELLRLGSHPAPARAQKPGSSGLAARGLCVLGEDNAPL
Method in brief: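 Measures KISS1R agonism through calcium-sensitive dye fluorescence in stably transfected HEK293 cells, read for 3 min after pin-tool compound delivery; 15-point titrations in triplicate.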

[4] = G protein-coupled receptor (GPCR) small molecule agonists, calcium flux assay: HEK293 wild type cell line counter screen (AID 1920065)
Method in brief: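 Readout: fluorescence at 480 nm excitation/540 nm emission, sampled at 1 s intervals for 3 min. Cells had been cultured 18 h, then dye-loaded 1 h at 37 C before compound or ATP addition.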

[5] = p53 small molecule agonists, cell-based qHTS assay with human liver microsomes (AID 1963577);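 further: p53 response element beta-lactamase reporter cells with liver microsomes plus NADPH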
Method in brief: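 Steps: plate p53RE-bla cells, incubate 5 h at 37 C; add compound in DMSO; add microsomes (0.5 mg/mL final) and NADPH (0.5 mg/mL final); incubate 16 h at 37 C; add LiveBLAzer, 2 h RT; read fluorescence.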

[6] = p53 small molecule agonists, cell-based qHTS assay with rat liver microsomes (AID 1963578)
Method in brief: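 Metabolic activation is supplied by rat liver microsomes with NADPH (each 0.5 mg/mL final). p53RE-bla cells incubate with compound 16 h at 37 C; reporter activity is measured by LiveBLAzer fluorescence.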

[7] = p53 small molecule agonists, cell-based qHTS assay with rat liver microsomes: qHTS cell viability counter screen (AID 1963580); further: nearly all actives have a fitted effect of over 45% in size; further: potency means the concentration at half of the fitted maximal effect
Method in brief: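 In HCT-116 cells carrying a p53 response element-bla reporter, compounds were metabolically activated in situ by rat liver microsomes with NADPH over 16 h. Cell ATP content then served as the cytotoxicity measure.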

[8] = p53 small molecule agonists, cell-based qHTS assay: qHTS cell viability counter screen (AID 1963581); further: nearly all actives have a fitted effect of over 45% in size; further: potency means the concentration at half of the fitted maximal effect
Method in brief: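 In the same plates used for the p53 bla reporter, HCT-116 cells given compounds for 16 h at 37 C received CellTiter-Glo; luminescence was recorded 30 min later at room temperature.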

[9] = p53 small molecule agonists, cell-based qHTS assay (AID 1963582; active means well fitted activation curve with a large enough effect in the signal ratio in the repeat runs, not every such curve was filed as active; the % refers to the signal ratio; further: potency means the concentration at half of the fitted maximal effect)
Method in brief: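 Compounds are pin-transferred in DMSO onto p53RE-bla cells and incubated 16 h at 37 C. The B/G FRET beta-lactamase substrate is then applied for 2 h at RT and fluorescence recorded.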

[10] = target: 5-hydroxytryptamine receptor 2A (Homo sapiens) (UniProt P28223); experiment: 5-hydroxytryptamine receptor 2A (HTR2A) small molecule agonists, cell-based qHTS assay (AID 1963587); further: nearly all actives have a fitted effect of over 30% in size; further: potency means the concentration at half of the fitted maximal effect
Sequence of 5-hydroxytryptamine receptor 2A (Homo sapiens) (P28223 whole entry, looked up): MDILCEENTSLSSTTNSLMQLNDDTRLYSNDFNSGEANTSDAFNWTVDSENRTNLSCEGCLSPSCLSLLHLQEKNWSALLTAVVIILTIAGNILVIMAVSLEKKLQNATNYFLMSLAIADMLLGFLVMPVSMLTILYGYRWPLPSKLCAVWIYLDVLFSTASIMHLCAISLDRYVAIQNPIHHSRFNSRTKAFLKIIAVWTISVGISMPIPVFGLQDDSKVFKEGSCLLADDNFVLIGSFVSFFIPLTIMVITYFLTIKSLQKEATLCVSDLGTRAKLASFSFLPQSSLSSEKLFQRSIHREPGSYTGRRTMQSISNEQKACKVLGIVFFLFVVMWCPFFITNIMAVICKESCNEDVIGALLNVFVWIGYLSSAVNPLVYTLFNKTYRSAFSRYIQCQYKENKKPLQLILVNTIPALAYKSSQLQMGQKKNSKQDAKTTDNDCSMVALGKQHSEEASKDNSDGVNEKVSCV
Method in brief: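 HTR2A-CHO cells, plated 18 h at 37 C/5% CO2, dye-loaded 1 h at 37 C; compounds in DMSO added by pin tool (agonist mode). Intracellular calcium flux read as kinetic fluorescence on FDSS over 2 min at 1 s intervals.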

[11] = target: Muscarinic acetylcholine receptor M1 (Homo sapiens) (UniProt P11229); experiment: Cholinergic receptor muscarinic 1 (CHRM1) small molecule antagonists, cell-based qHTS assay (AID 1963588); further: nearly all actives have a fitted effect of over 40% in size; further: potency means the concentration at half of the fitted maximal effect
Sequence of Muscarinic acetylcholine receptor M1 (Homo sapiens) (P11229 whole entry, looked up): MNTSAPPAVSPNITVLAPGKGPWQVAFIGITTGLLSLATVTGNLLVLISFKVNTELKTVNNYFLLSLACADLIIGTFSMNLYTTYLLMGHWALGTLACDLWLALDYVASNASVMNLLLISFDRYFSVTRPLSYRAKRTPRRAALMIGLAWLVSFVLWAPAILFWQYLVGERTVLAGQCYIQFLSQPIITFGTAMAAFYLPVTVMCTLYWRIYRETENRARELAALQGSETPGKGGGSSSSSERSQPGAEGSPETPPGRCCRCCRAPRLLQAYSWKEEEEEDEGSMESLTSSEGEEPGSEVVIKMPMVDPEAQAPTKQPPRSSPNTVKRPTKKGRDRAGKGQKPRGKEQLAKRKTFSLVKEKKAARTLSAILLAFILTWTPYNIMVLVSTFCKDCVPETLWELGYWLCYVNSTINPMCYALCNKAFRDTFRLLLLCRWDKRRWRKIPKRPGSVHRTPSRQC
Method in brief: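 CHRM1-CHO calcium-flux assay, antagonist mode. Cells were seeded 18 h, dye-loaded 1 h at 37 C and given compound for 5 min at RT, then acetylcholine was added at 50nM. FDSS fluorescence was read 3 min; 15 concentrations, three runs.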

[12] = target: Muscarinic acetylcholine receptor M1 (Homo sapiens) (UniProt P11229); experiment: Cholinergic receptor muscarinic 1 (CHRM1) small molecule agonists, cell-based qHTS assay (AID 1963589); further: nearly all actives have a fitted effect of over 35% in size
Method in brief: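 Each compound was tested at 15 concentrations across three independent runs on dye-loaded CHO cells stably expressing human CHRM1, reading intracellular calcium fluorescence kinetically at 1 sec intervals.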

[13] = target: Beta-2 adrenergic receptor (Homo sapiens) (UniProt P07550); experiment: Adrenergic beta2 receptor (ADRB2) small molecule antagonists, cell-based qHTS assay (AID 1963592); further: nearly all actives have a fitted effect of over 50% in size; further: potency means the concentration at half of the fitted maximal effect
Sequence of Beta-2 adrenergic receptor (Homo sapiens) (P07550 whole entry, looked up): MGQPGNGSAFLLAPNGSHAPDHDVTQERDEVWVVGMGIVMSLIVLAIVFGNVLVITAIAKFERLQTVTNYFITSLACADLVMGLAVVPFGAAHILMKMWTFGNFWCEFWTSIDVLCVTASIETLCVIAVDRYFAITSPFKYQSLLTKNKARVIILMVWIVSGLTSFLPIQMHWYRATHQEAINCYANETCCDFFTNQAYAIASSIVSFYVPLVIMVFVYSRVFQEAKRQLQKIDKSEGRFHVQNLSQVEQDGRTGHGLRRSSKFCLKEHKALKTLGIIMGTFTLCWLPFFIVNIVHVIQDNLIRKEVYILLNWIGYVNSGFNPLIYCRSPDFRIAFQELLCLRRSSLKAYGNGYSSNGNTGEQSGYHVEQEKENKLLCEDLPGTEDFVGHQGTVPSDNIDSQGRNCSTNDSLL
Method in brief: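 Cells (CHO, stable ADRB2 overexpression) incubated 18-20hr at 37C; compounds added from DMSO; agonist mix (1nM isoproterenol, 100uM IBMX, 25uM Ro-20-1724) added; 0.5hr RT; d2-cAMP and anti-cAMP-cryptate added; 1hr RT; 665/615 nm read.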

[14] = target: D(2) dopamine receptor (Homo sapiens) (UniProt P14416); experiment: Dopamine D2 receptor (DRD2) small molecule agonists, cell-based qHTS assay (AID 1963594); further: nearly all actives have a fitted effect of over 35% in size
Sequence of D(2) dopamine receptor (Homo sapiens) (P14416 whole entry, looked up): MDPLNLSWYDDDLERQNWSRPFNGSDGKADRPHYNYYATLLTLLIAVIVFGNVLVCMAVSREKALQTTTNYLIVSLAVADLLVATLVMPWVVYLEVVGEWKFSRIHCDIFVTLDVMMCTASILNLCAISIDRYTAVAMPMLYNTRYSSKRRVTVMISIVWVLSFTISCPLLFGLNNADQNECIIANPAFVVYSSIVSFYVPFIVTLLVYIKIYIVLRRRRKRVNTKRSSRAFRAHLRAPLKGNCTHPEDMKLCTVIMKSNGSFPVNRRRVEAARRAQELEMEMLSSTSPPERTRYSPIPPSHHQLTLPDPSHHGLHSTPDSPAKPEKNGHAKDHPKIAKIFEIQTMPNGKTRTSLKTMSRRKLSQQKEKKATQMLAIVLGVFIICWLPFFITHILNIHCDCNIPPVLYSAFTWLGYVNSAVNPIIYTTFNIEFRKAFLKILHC
Method in brief: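 HEK293 cells stably expressing DRD2 were cultured 24 h at 37 C, then given Ro20-1724 (0.1 mM final) and compounds for 10 min at room temperature. NKH477 (200nM) was then added for 30 min. cAMP was read by HTRF.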

[15] = target: D(2) dopamine receptor (Homo sapiens) (UniProt P14416); experiment: Dopamine D2 receptor (DRD2) small molecule antagonists, cell-based qHTS assay (AID 1963595; active means well fitted inhibition curve with a large enough effect in the signal ratio in the repeat runs, with a control signal flat; the % refers to the signal ratio; further: potency means the concentration at half of the fitted maximal effect)
Method in brief: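 Antagonist mode in DRD2-HEK293 cells: after compound addition with 0.1 mM Ro20-1724, cells received quinpirole (12 nM) and NKH477 (200 nM) for 30 min at room temperature; HTRF cAMP read after 1 h detection.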

[16] = cAMP Responsive Elements (CRE) small molecule antagonists, cell-based qHTS assay (AID 1963591; active means well fitted inhibition curve with a large enough effect in the signal ratio in the repeat runs, not every such curve was filed as active; the % refers to the signal ratio; further: potency means the concentration at half of the fitted maximal effect)
Method in brief: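 Inhibition of NKH477-driven (0.25 uM final) CRE-beta-lactamase signal in HEK293T cells, 3 h compound exposure at 37 °C, detected by FRET substrate fluorescence.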

[17] = target: 5-hydroxytryptamine receptor 2A (Homo sapiens) (UniProt P28223); experiment: 5-hydroxytryptamine receptor 2A (HTR2A) small molecule antagonists, cell-based qHTS assay (AID 1963586); further: nearly all actives have a fitted effect of over 45% in size; further: potency means the concentration at half of the fitted maximal effect
Method in brief: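 Antagonist-mode intracellular calcium assay: DOI (4 nM) added after 5 min compound pre-incubation at room temperature to dye-loaded HTR2A-CHO cells. Fluorescence followed for 3 min, sampled every second.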

[18] = cAMP Responsive Elements (CRE) small molecule agonists, cell-based qHTS assay (AID 1963590)
Method in brief: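 Cell line: CRE-bla HEK 293T; medium DMEM/10% dialyzed FBS/0.1 mM NEAA/1 mM pyruvate/25 mM HEPES; 3 h compound exposure; beta-lactamase FRET readout after 2 h substrate loading at RT.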

[19] = p53 small molecule agonists, cell-based qHTS assay with human liver microsomes: qHTS cell viability counter screen (AID 1963579); further: nearly all actives have a fitted effect of over 45% in size
Method in brief: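 After the 460/530 nm beta-lactamase read, CellTiter-Glo was added to the same wells and luminescence measured after 30 min at room temperature, giving viability of p53RE-bla cells treated 16 h with compounds plus microsomes and NADPH.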

[20] = target: Beta-2 adrenergic receptor (Homo sapiens) (UniProt P07550); experiment: Adrenergic beta2 receptor (ADRB2) small molecule agonists, cell-based qHTS assay (AID 1963593);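 further: CHO cells stably overexpressing human ADRB2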
Method in brief: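 CHO cells stably over-expressing ADRB2 were plated overnight at 37C, then dosed with compounds plus a stimulation mix containing 100uM IBMX and 25uM Ro-20-1724 for 0.5hr at room temperature. cAMP was measured by HTRF competition, 1hr.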

Measured: Potency

CCOc1ccccc1N
not listed: [16] | [17] | [18] | [19] | [20]
inactive: all other assays above

CCCCCCCCCCn1cc[n+](CCCCCCCCCC)c1C
active: [7] 32.4 µM | [8] 36.4 µM | [10] 55 µM | [11] 2.98 µM | [16] 21.7 µM | [13] 27.3 µM
inactive: [1] | [2] | [3] | [4] | [5] | [6] | [12] | [14]

CN(C)CCN(Cc1ccc(Cl)cc1)c1ccccn1
active: [17] 8.18 µM | [11] 7.29 µM
not listed: [15] | [19] | [20]
inactive: all other assays above

CC1=CCC(=C(C)C)CC1
not listed: [7] | [14] | [20]
inactive: all other assays above

Cc1ccc2c(c1)c1c3n2CCNC3CCC1 (stereo unspecified)
active: [17] 18.3 µM | [10] 9.52 µM
not listed: [8] | [19] | [20]
inactive: all other assays above

Cc1cc(SC2=C(O)C[C@@](CCc3ccc(N)cc3)(C(C)C)OC2=O)c(C(C)(C)C)cc1CO
not listed: [9] | [16] | [18] | [19] | [20]
inactive: all other assays above

CC(C)C[P+](C)(CC(C)C)CC(C)C
not listed: [8] | [11] | [14] | [20]
inactive: all other assays above

CC(C)=CCC1=C(O)c2ccccc2C(=O)C1=O
active: [1] 60.8 µM | [8] 3.61 µM | [9] 4.06 µM
not listed: [6] | [13] | [15] | [18]
inactive: all other assays above

Cc1occc(=O)c1OC(=O)C(C)C
not listed: [8] | [9] | [14] | [20]
inactive: all other assays above

CN1CC(=O)N/C1=N/C(=O)Nc1cccc(Cl)c1
not listed: [8] | [13] | [16]
inactive: all other assays above

O=C(CCCN1CCC(O)(c2ccc(Br)cc2)CC1)c1ccc(F)cc1
active: [15] 0.188 µM
not listed: [10] | [11] | [13] | [17] | [19] | [20]
inactive: all other assays above

Nc1ccc(C(=O)OCCCOC(=O)c2ccc(N)cc2)cc1
not listed: [7] | [16] | [17] | [18] | [20]
inactive: all other assays above

CN1CCC[C@@H]1Cc1c[nH]c2ccc(CCS(=O)(=O)c3ccccc3)cc12
active: [17] 0.365 µM | [10] 0.107 µM
not listed: [8] | [19] | [20]
inactive: all other assays above
